Measured values taken from PubChem BioAssay (NCI).
Several values for one entry are separate records, joined by “and”; a condition that tells them apart may be missing. Equal values may be shown once. Compounds without any hit were thinned out: in the full panel of roughly 83,000, 20% have a hit.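 Single-dose data. Exposure time 48 hours. Values below 10 considered active.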 Activity calls are given as the source filed them.

System: HL-60(TB) leukemia
Assay: NCI-60 one-dose screen, 48 h (100 = growth as untreated, 0 = no growth, -100 = all killed)
Details: 10 µM unless noted

Row | SMILES | growth
1 | COC(=S)SCN(CSC(=S)OC)c1ccc(Cl)cc1 | 90.4% (inactive)
2 | O=C(Nc1ccc(Oc2cccc(Cl)c2)c(Cl)c1)c1cnccn1 | 1.5% (active)
3 | C=C(C)[C@@H]1CC[C@]2(C(=O)NCCNCCNC(=O)OC(C)(C)C)CC[C@]3(C)[C@H](CC[C@@H]4[C@@]5(C)CCC(=O)C(C)(C)[C@@H]5CC[C@]43C)[C@@H]12 | -14.3% [100 µM] (active)
4 | COc1cc(-c2cc(-c3cccs3)c(C#N)c(N3CCOCC3)n2)cc(OC)c1OC | 58.9% (inactive)
5 | N#CCSc1nnc2n(Cc3ccccc3)c(=O)c3c4c(sc3n12)CCCC4 | 81.7% (inactive)
6 | O=S(=O)(NCCCNc1nccc(-c2c(-c3ccc(F)c(O)c3)nc3occn23)n1)c1ccc(Cl)cc1 | 94.2% (inactive)
7 | COc1nc2c(cc1S(=O)(=O)c1ccccc1)CCc1c-2cnn1-c1cccc(Cl)c1 | 65.2% (inactive)
8 | N#CC(C#N)=C1NC(c2ccccc2)=C(c2ccccc2)C(c2ccccc2Cl)=C1C#N | 79.2% (inactive)
9 | COc1cc(-c2c3c(nc4c2c(C)nn4-c2ccccc2)-c2ccccc2C(=O)C3=O)cc(OC)c1OC | 68.8% (inactive)
10 | COc1ccc2c(NCCCCCCCCNc3c4ccccc4nc4cc(OC)ccc34)c3ccccc3nc2c1 | -92.3% (active)
11 | CCOc1ccccc1/C=N\N=C(\N)N/N=C/c1ccccc1OCC | -7.32% (active)
12 | COc1ccc(Nc2ccnc(N3CCN(c4ccnc5cc(Cl)ccc45)CC3)n2)cc1 | -16.8% (active)
13 | Cc1[nH]c(=O)[nH]c(=O)c1CCSSCCc1c(C)[nH]c(=O)[nH]c1=O | 99.5% (inactive)
14 | CN1C(=O)/C(=C/c2nc(-c3cccc(F)c3)n3ccccc23)c2ccccc21 | 92.6% (inactive)
15 | COc1cc(-c2nc(/C=C3/C(=O)Nc4ccccc43)c3ccccn23)cc(OC)c1OC | 89.6% (inactive)
16 | ClC/C=C/CSc1ncnc2nc[nH]c12 | 97.9% (inactive) and 95.6% (inactive)
17 | CC(C)CCC(=O)[C@@H](C)[C@H]1[C@@H](OC2OCC(O)C(O)C2NS(C)(=O)=O)C[C@H]2[C@@H]3CC=C4C[C@@H](O)CC[C@]4(C)[C@H]3CC[C@]12C (stereo partly drawn) | 7.32% (active)
18 | C#CCOc1cccc(Nc2ncnc3ccc(NC(=O)CCl)cc23)c1 | -58.4% (active)
19 | CN(C)c1ccc(/C=N/NC(=O)COc2cc(=O)n(C)c3ccccc23)cc1 | 98.5% (inactive)
20 | O=C1c2cccnc2C(=O)c2c1c(C(=O)OCCN1CCCCC1)c1ccccn21 | -46.5% (active)
21 | COc1cc2c(cc1-c1c(C)noc1C)ncc1nc(C3CCOCC3)n([C@H](C)COC(F)F)c12 | 27.5% (inactive)
22 | CC(C)(C)NCCC(O)c1cc2c(Cl)cc(Cl)cc2c2cc(C(F)(F)F)ccc12 (stereo not drawn) | -60.9% (active)
23 | CCOC(=O)c1sc(NS(=O)(=O)c2ccccc2)nc1C | 153% (inactive)
24 | O=C1/C(=C/c2ccc(F)cc2)COc2ccc(O)cc21 | 19.1% (inactive)
25 | CC(=O)c1ccc(N2C(=O)c3ccc(Oc4ccccc4)cc3C2=O)cc1 | 105% (inactive)
26 | CC(=O)N[C@H](C(=O)N[C@@H](CCCNC(=N)N)C(=O)N[C@@H](CCCCN)C(=O)N[C@@H](CCCNC(=N)N)C(=O)N[C@]1(C)CCC/C=C\CCC[C@@](C)(C(=O)N[C@@H](CC(C)C)C(=O)N[C@@H](CC(C)C)C(=O)N[C@@H](CCC(N)=O)C(=O)N[C@@H](CCC(=O)O)C(=O)N[C@@H](CCCNC(=N)N)C(=O)N[C@@H](CCC(=O)O)C(=O)N[C@@H](CC(C)C)C(=O)N[C@H](C(=O)N[C@@H](CCC(=O)O)C(N)=O)C(C)C)NC(=O)[C@H](CCCNC(=N)N)NC(=O)[C@H](CC(C)C)NC1=O)C(C)C | 104% (inactive)
27 | CCCCN1C(=O)c2cccc3c(-c4ccc5c(c4)ncn5C4CCCCC4)ccc(c23)C1=O | 99.7% (inactive)
28 | Cc1c(C(=O)NCc2ccccc2)[n+](=O)c2cc(F)ccc2n1[O-] | 189% (inactive)
